Consider 15 compounds from PubChem BioAssay (Tox21).

Assay [1] in a line: qHTS assay to identify small molecule antagonists of the estrogen related receptor (ERR) signaling pathway - cell viability counter screen (AID 1224818).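 Note: series mostly up to about 46 µM; viability measured after 17.5 h of compound exposure.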 Put shortly: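 Here, ERR cells are plated at 2,000 cells per well, allowed 6 h to attach, and treated with compounds in DMSO for 17.5 h at 37 C. CellTiter-Fluor is then added and fluorescence read after 30 min.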
Background: In qHTS, concentration-response curves come from the screen itself.

Assay [2] in a line: qHTS assay to identify small molecule antagonists of the estrogen related receptor (ERR) signaling pathway (AID 1224819;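 note: luminescence from an ERR-driven luciferase reporter measured with One-Glo reagent; series mostly up to about 46 µM; nearly all actives have a fitted effect of over 50% in size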). Put shortly:
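LOPAC library screened for antagonism as reduced One-Glo luminescence in ERR reporter cells (2,000/well). Compounds were added after 6 h pre-incubation and left 18 h at 37C; reading followed a 30 min room-temperature reagent step.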

A short description of assay [3]: qHTS assay to identify small molecule agonists of the estrogen related receptor (ERR) signaling pathway (AID 1224820). Note: potency is the fitted concentration of half-maximal effect. Summed up: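 ERR reporter cells (NTP line) plated 2,000/well, incubated 6 h at 37 C/5% CO2, then pinned with compounds in DMSO and held 18 h at 37 C. One-Glo added; luminescence read after 30 min at room temperature.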
Assay [4] has as its system estrogen-related receptor alpha (ERRalpha) with PGC-1alpha coactivator, human. In words: qHTS assay to identify small molecule antagonists of the estrogen related receptor signaling pathway with the pleiotropic PPARgamma coactivator (PGC) (AID 1224821; calls by dose curve;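 note: series mostly up to about 46 µM; lower luminescence signal means antagonism of PGC/ERR signalling; nearly all actives have a fitted effect of over 50% in size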). Put shortly:
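Cells engineered for PGC/ERR signalling (line from NTP) were plated 6 h at 37 C/5% CO2, then exposed to DMSO-dissolved compound for 18 h at 37 C. Luciferase activity was read by One-Glo luminescence after 30 min at room temperature.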

Assay [5] in a line: qHTS assay to identify small molecule antagonists of the estrogen related receptor signaling pathway with the pleiotropic PPARgamma coactivator (PGC) cell viability counter screen (AID 1224822; note: series mostly up to about 46 µM). Summed up:
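qHTS format, DMSO compound stocks pin-transferred onto PGC/ERR cells 6 h after plating; 17.5 h exposure at 37 C, then CellTiter-Fluor fluorescence.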

The nature of assay [6]: qHTS assay to identify small molecule agonists of the retinoic acid receptor (RAR) signaling pathway (AID 1159553). Summed up:
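Cell line C3RL4, RARE luciferase reporter. Treatment: compounds in DMSO, 6 hr, 37 C, 5% CO2, after overnight plating. Detection: luminescence, 30 min RT after reagent.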

A short description of assay [7]: qHTS assay to identify small molecule antagonists of the estrogen related receptor (ERR) signaling pathway from Tox21 library - cell viability counter screen (AID 1224834). Note: nearly all actives have a fitted effect of over 30% in size. Note: potency is the fitted concentration of half-maximal effect. Summed up: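 Viability readout (CellTiter-Fluor fluorescence, 30 min at 37 C) multiplexed with the ERR assay; cells treated 17.5 h at 37 C with compounds delivered in DMSO.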
The target of assay [8] is Luciferin 4-monooxygenase (Photinus pyralis) (UniProt P08659). In words: qHTS assay to identify small molecule inhibitors of firefly luciferase (AID 1224835). Note: series mostly up to about 120 µM; nearly all actives have a fitted effect of over 25% in size. Put shortly:
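Inhibition of purified Photinus luciferase is measured by luminescence. Substrate levels (D-luciferin, ATP) sit at their KM values. Each compound is tested in a concentration series.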

Assay [9] is described as follows: qHTS assay to identify small molecule agonists of the constitutive androstane receptor (CAR) signaling pathway - cell viability counter screen (AID 1224836). Note: series mostly up to about 92 µM; nearly all actives have a fitted effect of over 45% in size. Summed up: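 23 h treatment, 37 C, 5% CO2. Cell line: HepG2 stably expressing hCAR with a CYP2B6-2.2kb construct. Co-treatment: PK11195, 0.75 uM final. Read-out: CellTiter-Fluor fluorescence intensity.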
The nature of assay [10]: qHTS assay to identify small molecule antagonists of the constitutive androstane receptor (CAR) signaling pathway - cell viability counter screen (AID 1224837). Note: series mostly up to about 92 µM; nearly all actives have a fitted effect of over 45% in size. Put shortly:
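Fluorescence from CellTiter-Fluor served as the viability signal. Human hepatoma HepG2 cells stably bearing hCAR and CYP2B6-2.2kb received compound plus CITCO (50 nM final) for 23 hr.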

Assay [11] deals with Nuclear receptor subfamily 1 group I member 3 (Homo sapiens) (UniProt Q14994). In words: qHTS assay to identify small molecule antagonists of the constitutive androstane receptor (CAR) signaling pathway (AID 1224838).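 Note: HepG2 cells stably expressing hCAR with CYP2B6 luciferase reporter stimulated by CITCO; nearly all actives have a fitted effect of over 40% in size.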 Note: potency is the fitted concentration of half-maximal effect. Put shortly: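 Quantitative HTS in double-stable HepG2-CYP2B6-hCAR cells. After 4 h plating, cells get compound (15 concentrations) and CITCO at 50 nM final, incubate 24 h at 37 C, then ONE-Glo luminescence is read.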
Nuclear receptor subfamily 1 group I member 3 (Homo sapiens), sequence (Q14994 whole entry, looked up): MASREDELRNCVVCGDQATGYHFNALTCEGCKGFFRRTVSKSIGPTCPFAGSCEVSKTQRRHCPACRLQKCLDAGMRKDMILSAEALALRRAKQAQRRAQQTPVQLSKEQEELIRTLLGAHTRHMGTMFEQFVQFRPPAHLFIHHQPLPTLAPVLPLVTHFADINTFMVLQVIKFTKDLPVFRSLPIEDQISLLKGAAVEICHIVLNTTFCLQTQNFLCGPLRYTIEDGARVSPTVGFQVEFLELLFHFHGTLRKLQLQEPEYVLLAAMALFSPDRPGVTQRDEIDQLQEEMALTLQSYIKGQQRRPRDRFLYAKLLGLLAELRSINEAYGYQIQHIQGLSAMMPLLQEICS

The target is the same in assay [12]. As to the kind of experiment: qHTS assay to identify small molecule agonists of the constitutive androstane receptor (CAR) signaling pathway (AID 1224839).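 For activation: HepG2 cells stably carrying human CAR and a CYP2B6 luciferase reporter; series mostly up to about 92 µM.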 Note: nearly all actives have a fitted effect of over 15% in size. Note: potency is the fitted concentration of half-maximal effect. Summed up: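 Compounds tested at 15 concentrations on HepG2 cells stably harbouring hCAR and CYP2B6-2.2kb reporter constructs, co-treated with PK11195 (0.75 uM final), 24 h at 37 C; luminescent reporter signal quantified.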

Assay [13] in a line: qHTS assay to identify small molecule antagonists of the estrogen related receptor signaling pathway with the pleiotropic PPARgamma coactivator (PGC) from Tox21 10K library (AID 1224841; call rule not given here; note: actives are mostly falling curves and most rising ones were filed inactive; nearly all actives have a fitted effect of over 50% in size; note: potency is the fitted concentration of half-maximal effect). Put shortly: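 Compound exposure ran 18 hours at 37 C in PGC/ERR cells (2,000/well) that had first rested 6 hours in a 37 C/5% CO2 incubator. Luciferase activity was then detected with One-Glo after a 30-minute room-temperature step.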

The nature of assay [14]: qHTS assay to identify small molecule agonists of the estrogen related receptor signaling pathway with the pleiotropic PPARgamma coactivator (PGC) from Tox21 10K library (AID 1224842). Note: nearly all actives have a fitted effect of over 15% in size. Summed up: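 Luminescence from One-Glo (30 min, room temperature) measured after PGC/ERR cells had 18 h at 37 C with pinned compound (23 nL in DMSO). Cells had been seeded at 2,000 per well and pre-incubated 6 h.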

For assay [15], the target named is Thyrotropin receptor (Homo sapiens) (UniProt P16473). In words: qHTS assay to identify small molecule agonists of the thyroid stimulating hormone receptor (TSHR) signaling pathway (AID 1224843; calls by dose curve; note: nearly all actives have a fitted effect of over 45% in size). Put shortly:
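HEK293 cells stably bearing the thyrotropin receptor were plated at 800 cells/well and challenged with compound (30 min, RT). Accumulated cAMP was quantified via cAMP-d2 competing for cryptate-tagged antibody.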

The nature of assay [16]: qHTS assay to identify small molecule agonists of H2AX (AID 1224845; active = well fitted activation curve with a large enough effect in the signal ratio in the repeat runs, not every such curve was filed as active; the % refers to the signal ratio). Put shortly: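 Phospho-H2AX Ser139 measured by HTRF (ex 320 nm; em 665 and 620 nm) after 24 hr antibody incubation. Compounds, 15 concentrations, 0.76% DMSO, were applied to CHO-K1 cells for 3hr at 37C before lysis.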
A short description of assay [17]: qHTS assay to identify small molecule agonists of the hypoxia (HIF-1) signaling pathway - cell viability counter screen (AID 1224844; calls by dose curve; note: nearly all actives have a fitted effect of over 50% in size; note: potency is the fitted concentration of half-maximal effect). Put shortly:
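Luminescent ATP content (CellTiter-Glo, 30 min, room temperature) served as the viability measure in HRE-bla ME-180 cells exposed to compounds for 17 hrs in low-serum medium (0.5% dialyzed FBS).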

Assay [18] in a line: qHTS assay to identify small molecule agonists of the hypoxia (HIF-1) signaling pathway (AID 1224846; active = well fitted activation curve with a large enough effect in the signal ratio in the repeat runs, not every such curve was filed as active; the % refers to the signal ratio). Put shortly: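 Measured by blue/green FRET after loading CCF4-AM: beta-lactamase expressed from a hypoxia response element in ME-180 cells. Test agents were delivered in DMSO and left 17 hrs; cells had been plated 5 hrs earlier in low-serum (0.5% dialyzed FBS) medium.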
The nature of assay [19]: qHTS assay to identify small molecule agonists of the estrogen related receptor signaling pathway with the pleiotropic PPARgamma coactivator (PGC) (AID 1224823). Note: potency is the fitted concentration of half-maximal effect. Put shortly: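 PGC/ERR reporter cells were seeded, rested 6 h at 37 C/5% CO2, then exposed to compounds in DMSO by pin transfer for 18 h at 37 C. Luciferase activity was read as luminescence after One-Glo reagent and 30 min at room temperature.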

Inconclusive results are not listed. Activity calls are given as the source filed them. Unless noted, calls come from the whole dose curve; as a rule, active = well fitted curve in the direction sought with a large enough effect in the repeat runs; inconclusive = weak or mixed curves; inactive = no such curve, though single readings can be large; an effect the other way counts as inactive or inconclusive.

Luciferin 4-monooxygenase (Photinus pyralis), sequence (P08659 whole entry, looked up): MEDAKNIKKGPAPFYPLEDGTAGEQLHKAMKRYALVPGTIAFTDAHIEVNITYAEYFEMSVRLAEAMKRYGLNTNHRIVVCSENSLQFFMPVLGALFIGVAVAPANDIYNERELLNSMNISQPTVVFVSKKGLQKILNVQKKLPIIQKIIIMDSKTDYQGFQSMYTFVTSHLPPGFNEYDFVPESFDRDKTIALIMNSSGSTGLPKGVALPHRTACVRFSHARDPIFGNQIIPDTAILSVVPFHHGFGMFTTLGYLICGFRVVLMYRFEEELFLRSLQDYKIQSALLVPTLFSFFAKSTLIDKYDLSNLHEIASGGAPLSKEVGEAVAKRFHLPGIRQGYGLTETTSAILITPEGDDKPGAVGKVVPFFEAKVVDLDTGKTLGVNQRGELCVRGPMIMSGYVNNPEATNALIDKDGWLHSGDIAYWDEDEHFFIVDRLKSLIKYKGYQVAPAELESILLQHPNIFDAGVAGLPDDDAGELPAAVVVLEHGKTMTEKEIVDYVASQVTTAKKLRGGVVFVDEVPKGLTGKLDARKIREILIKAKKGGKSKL
Thyrotropin receptor (Homo sapiens), sequence (P16473 whole entry, looked up): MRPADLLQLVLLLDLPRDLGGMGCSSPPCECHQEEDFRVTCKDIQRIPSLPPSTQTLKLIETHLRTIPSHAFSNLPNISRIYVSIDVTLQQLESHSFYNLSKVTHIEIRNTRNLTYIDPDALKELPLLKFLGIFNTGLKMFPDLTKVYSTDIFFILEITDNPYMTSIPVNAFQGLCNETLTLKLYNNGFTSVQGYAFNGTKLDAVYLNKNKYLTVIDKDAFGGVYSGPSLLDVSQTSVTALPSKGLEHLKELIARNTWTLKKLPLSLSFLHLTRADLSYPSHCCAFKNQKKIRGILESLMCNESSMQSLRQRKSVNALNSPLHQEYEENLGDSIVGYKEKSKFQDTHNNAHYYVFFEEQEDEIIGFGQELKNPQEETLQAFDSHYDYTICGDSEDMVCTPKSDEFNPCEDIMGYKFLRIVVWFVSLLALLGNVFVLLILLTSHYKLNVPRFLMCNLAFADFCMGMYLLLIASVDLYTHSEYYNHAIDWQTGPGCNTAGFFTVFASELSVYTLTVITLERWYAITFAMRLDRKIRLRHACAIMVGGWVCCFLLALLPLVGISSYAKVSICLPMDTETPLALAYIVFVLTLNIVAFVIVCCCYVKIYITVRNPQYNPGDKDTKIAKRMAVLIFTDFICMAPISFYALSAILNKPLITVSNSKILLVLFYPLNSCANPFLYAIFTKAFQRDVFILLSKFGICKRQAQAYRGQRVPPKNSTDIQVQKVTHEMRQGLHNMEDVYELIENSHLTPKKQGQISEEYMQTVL

Regarding `CNCCC=C1c2ccccc2CCc2ccccc21`, the Potency result in assay [1], in [2], in assay [3], in [4] and in assay [5] was “inactive” in each case.
With `CCCCC#Cc1nc(NC)c2ncn([C@@H]3O[C@H](CO)[C@@H](O)C3O)c2n1` (stereo partly specified), the Potency entry in [1], in assay [2], in assay [3], in assay [4] and in assay [5] was “inactive” each time.
For `OCC1O[C@H](O)C(Cl)C(O)C1O` (stereo partly specified), the Potency result in [1], in [2], in [3], in [4] and in assay [5] was “inactive” throughout.
For the compound `Cc1cc(NC(=O)Nc2ccc3c(ccn3C)c2)sn1`, the Potency entry in [1], in [2], in assay [4] and in assay [5] was “inactive” throughout. The Potency in assay [3] is 10.2 µM (active).
With `O=C1CCCCCCCCCCCCCC1`, the Potency entry in assay [6], in assay [7], in assay [8], in assay [9], in [10] and in assay [11] was “inactive” in each case. For the same compound, the Potency entry in [13], in assay [14] and in assay [15] was “inactive” throughout. The Potency in [12] is 30.6 µM (active).
Turning to `CCCCCCCCCCCCCCCCCCNC(=O)OC1CCN(C(=O)OC[C@H](COC(=O)N(Cc2cccc[n+]2CC)C(=O)c2ccccc2OC)OC)CC1`, the Potency result in assay [6], in assay [8], in [11], in [12], in assay [14] and in [16] was “inactive” throughout. Also, the Potency is 26.6 µM (active) in assay [7] and 11.9 µM (active) in assay [13].
Take `N.N.N.N.N.N.N.N.N.N.N.N.N.N.O.O.[Cl-].[Cl-].[Cl-].[Cl-].[Cl-].[Cl-].[Ru+4].[Ru+5].[Ru+5]`: in assay [1], the Potency entry was “inactive”.
With `c1ccc2cc3c4ccccc4c4ccccc4c3cc2c1`, the Potency entry in assay [6], in [7], in [12], in [15] and in assay [18] was “inactive” in each case. The Potency is 10.9 µM (active) in assay [11] and 22 µM (active) in assay [17].
With `CCCCCC[C@@H]([C@@H](C)O)n1cnc2c(N)ncnc21`, the Potency result in assay [1], in [2], in [3], in assay [4] and in assay [5] was “inactive” in each case.
With `CC1=C(C(=O)O)N2C(=O)[C@@H](NC(=O)C(N)c3ccccc3)[C@H]2SC1` (stereo partly specified), the Potency result in assay [1], in assay [2], in [3], in [4] and in assay [5] was “inactive” each time.
As for `Oc1ccc(Cl)cc1C1CCCC1`, the Potency result in assay [6], in [7], in assay [8], in [9], in assay [10] and in assay [11] was “inactive” throughout. For the same compound, the Potency result in assay [13], in [14] and in assay [16] was “inactive” throughout.
In the case of `O=C(N[C@H](CO)[C@H](O)c1ccc([N+](=O)[O-])cc1)C(Cl)Cl`, the Potency entry in assay [6], in assay [1], in assay [5], in assay [7], in assay [8] and in [9] was “inactive” throughout. Also, the Potency result in assay [11], in assay [17] and in assay [16] was “inactive” each time.
Consider `O=C(Nc1ccc2[nH]ncc2c1)C1CCC1`, for which the Potency result in assay [1], in assay [2], in assay [4] and in assay [5] was “inactive” in each case. For the same compound, the Potency in assay [3] is 12.8 µM (active).
For the compound `OC[C@H]1O[C@@H](n2cnc3c(NC4CCCCC4)ncnc32)[C@H](O)[C@@H]1O`, the Potency result in assay [1], in [2], in assay [3], in assay [4] and in assay [5] was “inactive” throughout. Also, in assay [19], the Potency was 8.74 µM (active).
Regarding `Fc1ccc(CN(C2=NCCN2)c2c(Cl)cccc2Cl)cc1`, the Potency result in [1], in assay [2], in assay [3], in [4], in [5] and in [19] was “inactive” each time.
